# From the supplement of paper PMC3334620
# Whole data set: some 33,000 sequences, median “E-score (-0.5 to 0.5)” near -0.054, cut for the highest 2% near 0.35. The full list was thinned out, with the highest values kept by preference.
# Biological target: T1, Stb5 (UniProt P38699)
# T1 sequence: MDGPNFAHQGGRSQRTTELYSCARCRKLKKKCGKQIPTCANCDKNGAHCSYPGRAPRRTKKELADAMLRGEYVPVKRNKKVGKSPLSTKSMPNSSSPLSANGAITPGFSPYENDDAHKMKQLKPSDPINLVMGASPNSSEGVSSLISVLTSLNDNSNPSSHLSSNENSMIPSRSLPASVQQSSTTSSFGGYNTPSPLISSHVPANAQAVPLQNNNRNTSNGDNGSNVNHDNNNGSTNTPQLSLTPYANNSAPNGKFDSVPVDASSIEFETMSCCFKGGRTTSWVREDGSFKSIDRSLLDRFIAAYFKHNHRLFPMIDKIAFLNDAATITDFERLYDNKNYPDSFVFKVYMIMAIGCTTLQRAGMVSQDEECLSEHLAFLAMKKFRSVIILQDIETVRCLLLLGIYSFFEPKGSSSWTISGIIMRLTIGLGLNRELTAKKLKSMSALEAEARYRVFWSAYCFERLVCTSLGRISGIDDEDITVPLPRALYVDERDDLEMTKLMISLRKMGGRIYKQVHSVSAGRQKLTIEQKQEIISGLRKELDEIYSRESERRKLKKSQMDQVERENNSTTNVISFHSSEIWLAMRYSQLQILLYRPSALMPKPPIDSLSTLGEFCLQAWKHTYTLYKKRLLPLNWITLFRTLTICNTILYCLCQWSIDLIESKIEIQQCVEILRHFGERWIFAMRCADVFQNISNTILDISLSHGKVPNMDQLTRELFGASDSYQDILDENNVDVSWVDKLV
# Experiment: PBM E-score (8-mer binding enrichment) (E-score (-0.5 to 0.5)); higher = stronger / more preferred TF binding
# Settings: protein concentration: 200 nM; construct: GST-full length
# In short: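 Universal all-10-mer Agilent arrays, fresh or stripped once, were converted to double-stranded form by primer extension. GST-tagged yeast transcription factors from PURExpress in vitro transcription/translation, full-length or DNA-binding domain only, were applied at about 100-200 nM and detected with fluorescent anti-GST. After masliner normalisation, the Universal PBM Analysis Suite scored each ungapped eight-base word together with its reverse complement by E-score.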
row,Sequence,PBM E-score
1,AGACCCGG,0.341
2,AATGGCAT,0.0389
3,GAGCCCGC,0.252
4,AATCTCCT,-0.0106
5,CGCGGACC,0.319
6,CGCGGTAC,0.34
7,AAGCCGCC,0.245
8,CCCCGCGG,0.349
9,ACGATTAT,0.0316
10,CAGCGGCG,0.326
11,TCACCCGA,0.089
12,AGTCGTAC,-0.189
13,ATTCCCGG,0.319
14,GGGGTTAC,0.397
15,ATAGCCGG,0.373
16,TCCACCGA,0.176
17,AGGGAGCG,-0.0929
18,AACCTCCC,-0.0946
19,CTGACAGA,-0.0917
20,ATGAAACG,0.067
21,ACCGACGC,0.306
22,GTGCGGTA,0.367
23,CGGACGTA,0.407
24,ATGGCGAG,-0.242
25,CAAGTCCG,0.356

row,Sequence,PBM E-score
1,AAACCTCT,0.015
2,AACTTCTT,-0.0358
3,AGAATGGG,-0.212
4,CGGTCCTA,0.448
5,GTCACCGA,0.285
6,CATAAGCG,0.0871
7,CTTGTCTA,-0.11
8,GCCTTCGA,-0.137
9,ATCTGCCA,-0.118
10,CTAAGGCC,0.262
11,CTCCGCCA,0.293
12,ACGCTTTC,-0.205
13,ATAGCCGA,0.216
14,CAATTGTC,-0.0888
15,AAGGCTCT,-0.214
16,CGCGGTAG,0.249
17,CTCATCGC,-0.0444
18,GACTATAC,0.0897
19,CGTGTTTA,0.112
20,CACTACCC,-0.179
21,AGTGACGA,-0.191
22,TAGTCGAA,-0.0837
23,ACCGGGCT,0.38
24,CGGGAGGC,-0.136
25,AGAAGCCT,-0.0816

row,Sequence,PBM E-score
1,ATACCTCG,-0.173
2,CGGACTCA,0.411
3,AGCTACAC,-0.174
4,GGACTCAC,0.0404
5,CACAAAAG,0.0345
6,AACCGGTG,0.306
7,GCTCGGAC,0.242
8,AATCCCAT,-0.042
9,CGGCGCGC,0.275
10,TAAGCCCA,0.0396
11,AGCCATAC,-0.269
12,AAGCCCGG,0.411
13,CGGCGATA,0.463
14,AACAGCGA,0.235
15,CGTCGTAC,0.0941
16,AGACCAGA,-0.27
17,CTTCCCGA,0.0298
18,ACCGACGA,0.354
19,TACTACAA,-0.0615
20,AAGACTAG,-0.389
21,ACCCCGTC,0.381
22,AGGGGCGC,-0.0545
23,GGCCTAGA,-0.147
24,CTAAACCC,0.233
25,CGGCGGCC,0.242

row,Sequence,PBM E-score
1,ACGATTAC,-0.161
2,ATGGCTTA,-0.119
3,ACCGAACG,0.308
4,CATGTTCA,-0.334
5,CGCCGCCA,0.348
6,AGCTCGAA,-0.0836
7,GAGAAAGC,0.0247
8,CTAACTCC,0.288
9,CCCGCTAA,0.261
10,AAGCCCGT,0.417
11,ATTTCACA,-0.157
12,CCTTAATA,0.03
13,GGGTAATA,0.143
14,AACACTAA,-0.111
15,CAACCCCG,0.371
16,AGCGGTGA,0.387
17,ATCCGACC,0.262
18,AGTCGGGG,0.363
19,GTACTCCA,-0.229
20,CCGCCGCC,0.361
21,CCGGGTTC,0.24
22,AGGCTCTA,-0.0942
23,ATTCGCGG,0.171
24,ACCGCCAA,0.276
25,AGTCCGTA,0.284

row,Sequence,PBM E-score
1,GATCGGAA,0.133
2,CGGTGCGA,0.384
3,AAAGTCCA,-0.136
4,AACCACCG,0.406
5,ATGGTCAG,-0.183
6,CAGCCCGC,0.141
7,ACCCGGGG,0.185
8,TCCACCAA,-0.103
9,GCACGGGC,0.2
10,AACGTTGT,-0.107
11,ATTCCCGC,0.4
12,ATCCGACA,0.283
13,ACCGGCAC,0.373
14,CCGACGCC,0.315
15,GGAACTAA,0.373
16,AGGAGGGG,-0.302
17,AGCGGAAC,0.295
18,ACTCCGTG,0.352
19,TGGAAGAA,-0.0838
20,GGTGCTAA,0.358
21,GAGAGTGC,-0.209
22,ACGGTACT,0.389
23,AATGAGAG,-0.228
24,CCGCGGAG,0.298
25,GCGGTGTA,0.421

row,Sequence,PBM E-score
1,CTCCCCGC,0.248
2,ATGAAAGG,0.0036
3,TCGCCTCA,-0.162
4,CATCGCTC,-0.00533
5,AGCGGTCA,0.29
6,GTCCCATA,-0.0984
7,CACCGCGC,0.401
8,AGACCGTC,0.252
9,GCCGATAA,0.313
10,ATCGCAAC,-0.0557
11,ACCAGCGA,0.0766
12,CCCGACCC,0.247
13,ACCTCACA,-0.181
14,CGCCGCTA,0.412
15,AACCGACA,0.181
16,CCCGCCCG,0.298
17,CCGCATTA,0.243
18,TCTTTACA,-0.117
19,AGGTCGCA,0.0143
20,CTTAAACC,-0.0424
21,CCCGACGA,0.31
22,ATATGTCG,0.083
23,AAGATCGC,-0.0115
24,AGGCGGCA,0.238
25,ATGTGGGC,0.089

row,Sequence,PBM E-score
1,GCGTCGGA,0.345
2,CGCGTCAC,-0.194
3,AAGCTGAA,-0.152
4,GAAGGTCA,-0.15
5,GGGACTGA,-0.172
6,AACCGATG,0.143
7,CATCCCGC,0.155
8,TCCGCGGA,0.144
9,GCTAAGTA,-0.0566
10,CCCTCCGA,0.0129
11,CAACACTG,-0.305
12,CCAGAAGC,0.0499
13,CAGTTCGG,0.206
14,GCAAGACC,0.146
15,GCCGGACC,0.281
16,CCCCCGGG,0.237
17,ACCACCGC,0.391
18,CCCCCCCG,-0.255
19,CAGGTTAA,-0.0457
20,CAAGAAGG,-0.193
21,GGGACCGA,0.257
22,GGTGTTAA,0.447
